Out of some 6,200 compounds screened, about 2,900 (47%) were called active. Rule as the data show it: active = inhibition above about 50%; inactive = the rest. The set was probably picked from earlier hits. This is one part of the list.
Experiment: Mycobacterium tuberculosis growth inhibition, primary screen (AID 1259343)
Details: inhibition: at 10 µM, hits give high values; outcome: 10 uM
For O=C(O)c1cnc(/C=C/c2cc(Br)cs2)s1, the inhibition was -34.7% (inactive).
In the case of O=C1N=C2OC(C(=O)Nc3cccc(Cc4ccccc4)c3)=CN2CCN1, the inhibition is reported as 91.3% (active).
In the case of NC(=S)COc1ccccc1, the inhibition is reported as 65.4% (active).
For OC(c1cccc(F)c1)c1ncc(-c2ccc(Oc3ccccc3)cc2)[nH]1 (stereo not given), the inhibition was 89.6% (active).
For CCOc1ccc(-n2c(C)cc(C(=O)COc3cccc(-n4cnnn4)c3)c2C)cc1, the inhibition was 89.6% (active).
For CC(C)(C)c1nc2sc3c(c2c(=O)o1)CCCC3, the inhibition was 25.7% (inactive).
For COc1ccc(OCc2cc(C(=O)NC(C)c3csc(C)n3)no2)c(Cl)c1 (stereo not given), the inhibition was 36.7% (inactive).
With COC(=O)c1ccc(Cn2ncc(Cl)c(Cl)c2=O)o1 the inhibition was 75.5% (active).
In the case of CN1CCc2c(sc(NC(=O)C(C)(C)C)c2-c2nc3ccccc3s2)C1, the inhibition is reported as 52.2% (active).
For S=c1nc[nH]c2nc[nH]c12, the inhibition was 49.3% (inactive).
For Cc1ccc(S(=O)(=O)N=[N+]([O-])C2([N+](=O)[O-])COC(C)OC2)cc1 (stereo not given), the inhibition was 102% (active).
In the case of O=[N+]([O-])c1ccc(C=NN(c2ccccc2)c2ccccc2)o1, the inhibition is reported as 47.1% (inactive).
In the case of COc1ccc(-c2nc(CN(C)Cc3ccc4nsnc4c3)c(C)o2)c(C)c1C, the inhibition is reported as 12.7% (inactive).
In the case of COc1ccc(N2C(=O)C(c3c(C(C)C)[nH]n(-c4ccc(Cl)cc4)c3=O)=C(N3CCC(C)CC3)C2=O)c(OC)c1, the inhibition is reported as 39% (inactive).
With CCCCc1oc2ccccc2c1C(=O)c1cc(I)c(OCCN(CC)CC)c(I)c1 the inhibition was 77% (active).
In the case of CCOc1ccc(OCCOc2ccccc2)cc1, the inhibition is reported as 92.8% (active).
In the case of CS(=O)(=O)N(c1ccccc1Cl)S(=O)(=O)c1ccc(Cl)c([N+](=O)[O-])c1, the inhibition is reported as 70.4% (active).
In the case of CCCc1nnc(NC(=O)CC(=O)Nc2ccccc2C(=O)O)s1, the inhibition is reported as 9.89% (inactive).
In the case of CC(C)Oc1ccc(NC(=O)c2cc(Br)cn2C)cc1, the inhibition is reported as 23% (inactive).
With CC(C)C1=NOC(c2nc(C(C)c3ccccc3)no2)C1 (stereo not given) the inhibition was 30.4% (inactive).
With CCC(Sc1ncnc2c1nnn2-c1ccc(OC)cc1)C(=O)OC (stereo not given) the inhibition was -33.3% (inactive).
With CCc1ccc(N2C(=O)C3N=NN(Cc4ccc(C)cc4)C3C2=O)cc1 (stereo not given) the inhibition was 60.1% (active).
For CCC(C)(C)NC(=O)c1ccc2c(c1)S(=O)(=O)c1ccccc1C2=O, the inhibition was 14.8% (inactive).
In the case of N#CC(=Cc1ccc([N+](=O)[O-])o1)C(=O)NCc1ccco1, the inhibition is reported as 49.5% (inactive).
In the case of O=C(NCCOc1cc(N2CCCCC2)ncn1)Nc1ccccc1Cl, the inhibition is reported as 56% (active).
For CCCC(CCC)=NNc1ncnc2sc(C)c(C)c12, the inhibition was 96.3% (active).
With O=C(Nc1cccc2cccnc12)N1CCCC1C1CCCC1 (stereo not given) the inhibition was 27.2% (inactive).
For CCCCCCC(C)=NNc1ccc([N+](=O)[O-])cc1, the inhibition was 98.5% (active).
In the case of O=C(Cc1ccsc1)NCC12CC3CC(CC(C3)C1)C2, the inhibition is reported as 75.4% (active).
With COc1ccc(-c2c(O)c3c(OC)c4c(cc3oc2=O)OC(C)(C)C=C4)cc1 the inhibition was 63.3% (active).
For COc1ccc(C)cc1C(=O)Nc1ccc(N2CCCCC2)nc1, the inhibition was 2.05% (inactive).
In the case of C=CC[n+]1c(-c2ccccc2)csc1Nc1ccccc1OC, the inhibition is reported as 88.1% (active).
For O=S(=O)(Nc1ccccc1I)c1ccc(C(F)(F)F)cc1, the inhibition was 41.5% (inactive).
In the case of Clc1cnc(NN=Cc2ccco2)c(Cl)c1, the inhibition is reported as 85.9% (active).
In the case of CC(NC(=O)COc1ccc2cc(Br)ccc2c1)c1ccc(F)cc1 (stereo not given), the inhibition is reported as -32.3% (inactive).
With COCCC(=O)N1CCC(C(=O)Nc2cccc(-c3cccc(Cl)c3)c2)CC1 the inhibition was 8.7% (inactive).
With Cc1ccc(OCCCn2cnc3ccccc32)cc1 the inhibition was 36% (inactive).
For Cc1cc(NCCOCCO)n2ncc(-c3ccc(Cl)cc3)c2n1, the inhibition was -5.37% (inactive).
In the case of CCc1c(C)nc(-n2nc(C)cc2NC(=O)c2ccccc2C)[nH]c1=O, the inhibition is reported as 12.6% (inactive).
With COc1ccc(N=Cc2c(NCCO)nc3c(C)cccn3c2=O)cc1 the inhibition was 75.7% (active).
With C(=C\c1cccc(N2CCNCC2)c1)/c1ccccc1 the inhibition was 90.8% (active).
With OC(c1cn2cc(-c3ccc(F)cc3)nc2s1)(C(F)(F)F)C(F)(F)F the inhibition was 15.3% (inactive).
For O=C(NCc1ccccc1F)C(C1CCCC1)N1CCN(C(=O)c2ccc(C(F)(F)F)cc2)CC1 (stereo not given), the inhibition was -35.5% (inactive).
In the case of O=S(=O)(Nc1cnc(-c2ccccc2)nc1)c1ccc(F)c(F)c1, the inhibition is reported as 58.3% (active).
In the case of Cc1ccc(C=NNC(=S)NC2CCCCC2)o1, the inhibition is reported as 101% (active).
In the case of CCN=c1scc(-c2ccc(C)c(C)c2)n1N=Cc1cccnc1, the inhibition is reported as -8.38% (inactive).
With O=C(NCC1CC1)N1Cc2ccccc2C(c2ccccc2)C1 (stereo not given) the inhibition was 8.6% (inactive).
With CN=c1scc(-c2ccccc2F)n1N=Cc1ccccc1 the inhibition was -1.69% (inactive).
For O=c1[nH]c(=S)[nH]c(O)c1N=Nc1ccc(SC(F)F)cc1, the inhibition was 99.5% (active).
For O=c1[nH]c(=S)[nH]nc1-c1ccc(F)c(F)c1, the inhibition was 80.3% (active).
With O=C(CCNc1ccc(Cc2ccncc2)cc1)c1ccc2c(c1)OCO2 the inhibition was 84.6% (active).
In the case of Cc1ncc(COc2ccc(-c3ccc(C#N)cc3)cc2)s1, the inhibition is reported as 43.5% (inactive).
With CON(C)S(=O)(=O)c1cc(C(=O)Nc2cccc(Cl)c2Cl)ccc1Cl the inhibition was 22.1% (inactive).
For O=C(NNc1ccccc1)C(O)C(O)C(=O)NNc1ccccc1 (stereo not given), the inhibition was 83.3% (active).
With CN=c1scc(-c2c(-c3ccccc3)n(C)c3ccccc23)n1C the inhibition was 25.1% (inactive).
For CC(=NNC(N)=S)c1ccc2c(c1)OCCO2, the inhibition was 69% (active).
For O=C(Nc1ccc(OCc2ccco2)c(Cl)c1)N1CCOCC1, the inhibition was 79% (active).
In the case of Clc1ccc(N=C2SCCN2C2CCCCC2)cc1, the inhibition is reported as 90.5% (active).
With CC(C)(C)C(=O)NC(=S)NCCc1ccccc1 the inhibition was 58.1% (active).
In the case of Brc1ccc(NCc2cccs2)cc1, the inhibition is reported as 6.27% (inactive).
With Cc1ccc(C(O)c2ncc(-c3ccc(C(F)(F)F)cc3)[nH]2)cc1F (stereo not given) the inhibition was 61.8% (active).
With CN(Cc1ccoc1)C(=O)c1cn(Cc2cccc(C(F)(F)F)c2)nn1 the inhibition was 14.9% (inactive).
In the case of C=CCN=c1scc(-c2ccc(C)c(C)c2)n1N=Cc1cccnc1, the inhibition is reported as -28% (inactive).
For Cc1cc(NC(=O)c2ccc(CN3C(=O)CC4(CCCC4)C3=O)cc2)ccc1Cl, the inhibition was -6.77% (inactive).
With Cc1ccc2nc(-c3ccncc3)cc(-c3ccccc3)c2c1 the inhibition was 53.7% (active).
For C=CCSc1nnc(COc2ccccc2)o1, the inhibition was 95.2% (active).
For O=C(NCCCc1ccccc1)c1cc(=O)c(OCc2ccccc2)co1, the inhibition was 99.7% (active).
In the case of Cc1cn(Cc2csc(C(C)C)n2)cc1C#N, the inhibition is reported as 1.23% (inactive).
In the case of Clc1ccc(-c2nnc(CSc3nncs3)o2)cc1, the inhibition is reported as 97.2% (active).
For NC(=O)c1ccn(-c2cccc(Br)c2)n1, the inhibition was 10.3% (inactive).
In the case of O=[N+]([O-])c1cccc(-c2n[nH]c(=S)o2)c1, the inhibition is reported as 91.4% (active).
With CCc1cc(OCc2ccc(C(N)=O)cc2)ccc1Cl the inhibition was -54% (inactive).
For Cn1cnnc1SCC(=O)Nc1ccc2c(c1)CCC2, the inhibition was -17.5% (inactive).
In the case of FC(F)(F)c1cc(Cl)c2nnc(SCCN3CCSCC3)n2c1, the inhibition is reported as -6.99% (inactive).
In the case of Clc1ccc(CNCc2cn[nH]c2-c2ccc(-c3ccccc3)cc2)s1, the inhibition is reported as 74.1% (active).
With N#CC(C#N)=C(C=Cc1ccc(OC(F)F)cc1)C1CC1 the inhibition was -8.38% (inactive).
With CC(NC(=O)COc1ccc(C(F)(F)F)cc1)c1cccc(F)c1 (stereo not given) the inhibition was 9.32% (inactive).
For ClC1(Cl)CC1Cn1c(Cc2ccccc2)nc2ccccc21 (stereo not given), the inhibition was 25.7% (inactive).
For Cc1cccc(C)c1-n1nnnc1SC(C)C(=O)NC(=O)NC1CCCCC1 (stereo not given), the inhibition was 81.5% (active).
With COc1cccc(-c2cn3c(C(=O)Nc4ccccn4)csc3n2)c1 the inhibition was 75.6% (active).
For O=S(=O)(Nc1cc(F)ccc1F)c1cccc(Br)c1, the inhibition was 103% (active).
With O=c1[nH]c(CN2CCCC2c2cccs2)nc2scc(-c3ccco3)c12 (stereo not given) the inhibition was 85% (active).
In the case of Fc1ccc(C2=CC(c3ccc4c(c3)OCO4)n3nc(C(F)(F)F)nc3N2)cc1 (stereo not given), the inhibition is reported as 74.3% (active).
In the case of COc1cccc(OC)c1OCCOc1ccc(C)cc1Br, the inhibition is reported as 76.4% (active).
With Cc1ccc(NC(=O)c2cnc3cc(C(=O)N(C)C)n(C)c3c2)cc1Cl the inhibition was 84.7% (active).
With Cc1cc(=O)[nH]c(-n2nc(C)cc2NC(=O)c2ccccc2C)n1 the inhibition was 101% (active).
With O=S(=O)(/C=C/c1ccccc1)NCCc1cccc2ccccc12 the inhibition was 6.24% (inactive).
For Cc1cc(=O)[nH]c(-n2nc(C)cc2N)n1, the inhibition was 101% (active).
For Cc1csc2cc(C(=O)NC3CC(C)CC(C)(C)C3)cnc12 (stereo not given), the inhibition was 41% (inactive).
In the case of Clc1ccc(C2C=C(c3ccc(Br)cc3)Nc3nnnn32)cc1 (stereo not given), the inhibition is reported as -26.6% (inactive).
With NC1=NC(c2cccc(Cl)c2)n2c(nc3ccccc32)N1 (stereo not given) the inhibition was 56.7% (active).
In the case of CCc1ccc(CCOc2ccc(CC3SC(=O)NC3=O)cc2)nc1 (stereo not given), the inhibition is reported as 38.2% (inactive).
In the case of CN(Cc1ccc(C#N)cc1)C(=O)CCc1ccc(C(C)(C)C)cc1, the inhibition is reported as 74.3% (active).
For c1ccc(-c2nnc3n2NC(c2ccc4c(c2)OCO4)S3)cc1 (stereo not given), the inhibition was -2.01% (inactive).
In the case of CCc1ccc(NC(=O)CCn2cnc3c([nH]c4ccccc43)c2=O)cc1, the inhibition is reported as 95.4% (active).
In the case of CCc1cnc(-c2cccc(O)c2)nc1, the inhibition is reported as 87.9% (active).
For COc1ccc2c(c1)OC1(O)COc3cc(OC)c(OC)cc3C1=C2 (stereo not given), the inhibition was 61.7% (active).
With CC(NC(=O)c1cncc(Br)c1)c1ccc(Cl)cc1 (stereo not given) the inhibition was 86.8% (active).
For O=C1c2ccccc2S(=O)(=O)N1Cc1ccccc1Oc1ccccc1, the inhibition was 8.36% (inactive).
With OCC1(Cc2ccccc2)CCCN(Cc2ccc(OC(F)(F)F)cc2)C1 (stereo not given) the inhibition was 20.7% (inactive).

Reference: PubChem BioAssay AID1259343 (VanderVen Lab, College of Veterinary Medicine, Cornell …, 2017)
